HepG2 viability = counter-screen for TGF-b inhibitors: cytotoxicity in HepG2 cells; AID 588856; actives 0.76% (n = 410,000); HepG2 CAGA-GFP viability, ATP luminescence, 18 h; Potency, µM (titrated, usually from 46.1 µM), for inactives: at the top dose activity change, negative = cytotoxicity, hits mostly cytotoxic; further: potency means the concentration at half of the fitted maximal effect
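CellTiter-Glo luminescence gave cytotoxicity after 18 hours at 37 degrees C. The cells were HepG2 CAGA-GFP in 1% FBS DMEM, stimulated with 500 pg/mL TGF-beta after compound addition. %Activity was normalised to no-cell wells (complete cell-killing) and DMSO (no toxicity), and curves were fitted and classified.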
IL-1B inflam inh = blocks inflammasome-driven IL-1 beta release; THP-1 LPS/ATP IL-1B secretion, AlphaLISA, 16 h; active compounds read low; activity change, % at 57.5 µM; actives 4.7% (n = 360,000); AID 743279; in the data active means activity change below about -50%; inconclusive means mostly about -30% to -49%; further: on the % scale 0 is the no-effect control and ±100 the full control effect
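Secreted IL-1B measured by AlphaLISA bead assay after 16 h compound exposure of THP-1 cells; compounds (final up to 57.5 uM) added 1 h before LPS (250 ng/mL) and ATP (1.25 mM) stimulation; lower signal means less secretion.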
ATXN2 expr inh = ATXN2 expression inhibition; HEK-293 ATXN2-luciferase reporter, luminescence, 24 h; Potency, µM (top dose mostly 57 µM), for the others: at the top dose activity change, negative = inhibition, most hits filed as inhibitors; actives 0.72% (n = 360,000); AID 1745845; further: potency means the concentration at half of the fitted maximal effect; on the % scale 0 is the no-effect control and ±100 the full control effect; nearly all actives have a fitted effect of over 55% in size
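qHTS (up to 57 uM final) was run with 24 h compound exposure of reporter cells at 37 °C. Each well was multiplexed: SteadyGlo luminescence measured ATXN2-luciferase expression after a fluorogenic Gly-Phe-AFC viability readout (25 uM final).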
S2 tox = reduces viability in counter-screen for ATXN expression inhibitors; AID 651635; S2 cells (HEK-293 line with an ATXN2-luciferase reporter) viability, CellTiter-Fluor protease fluorescence, 24 h; Potency, µM (series often up to 56.7 µM), actives largely listed as cytotoxic; actives 0.49% (n = 400,000); further: potency means the concentration at half of the fitted maximal effect; nearly all actives have a fitted effect of over 40% in size
TGFb SMAD3 inh = TGF-b pathway inhibition; HepG2 CAGA-GFP TGF-b/SMAD3 reporter, GFP fluorescence, 18 h; TGF-beta stimulated, 500 pg/mL final; Potency, µM (highest dose often 46.1 µM), inactives show at the highest dose activity, negative = inhibition, usual class: inhibitors; actives 1.2% (n = 410,000); further: potency means the concentration at half of the fitted maximal effect; on the % scale 0 is the no-effect control and ±100 the full control effect; nearly all actives have a fitted effect of over 65% in size
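Inhibition was scored as loss of TGF-beta-induced (500 pg/mL final, 18 hours, 37 degrees C) GFP in HEPG2 cells carrying a CAGA-GFP reporter, in DMEM with 1% FBS. Well GFP was summed per cell; Activity was normalised to unstimulated and stimulated DMSO wells, then concentration-response fitting.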
Numbers without * were called inactive; i = inactive; ? = inconclusive; / = no result given; ! = not confirmed by another sample; [ ] = remark or other dose. Compounds with a hit are over-represented: about 5.7% of the library has one in this group of screens. Unless noted, the call rests on the fitted dose curve; in most records, active means well fitted curve in the direction sought with a large enough effect; inconclusive means small, poorly fitted or top-dose-only effect, or another doubt; inactive means no such curve, though single readings can be large; an effect the other way counts as inactive or inconclusive.

SMILES	HepG2 viability	IL-1B inflam inh	ATXN2 expr inh	S2 tox	TGFb SMAD3 inh
COc1cc(-c2cc(OC)c3c(C)oc(C)c3c(=O)c2)ccc1OC(=O)c1cccc(Cl)c1	-34%	/	/	/	-33%
OC1(c2cccc(C(F)(F)F)c2)CCN(c2ncnc3c2[nH]c2ccc(F)cc23)CC1	20µM*	-68*	6%	i	?
CC(C)C[C@H]1CN([C@@H](Cc2ccc(O)cc2)CN2CCC[C@@H]2CN2C(=O)C(=O)NC[C@@H]2Cc2ccccc2)C(=O)C(=O)N1CC1CCCCC1	-4%	?	?	?	?
O=C(/C=C/c1ccc(Cl)cc1)Nc1ccc(CN2CCOCC2)cc1	-26%	-51*	?	i	4%
N#Cc1ccc(-n2c(-c3ccccc3)nnc2-c2ccccc2)cc1C#N	2%	-74*	1%	i	2%
CNC(=S)N/N=C/c1cn(CCOc2ccc(OC)cc2)c2ccccc12	-21%	-22	3%	i	0%
COc1cc(/C=C/c2nc3ccccc3s2)cc(OC)c1O	-15%	-11	4%	/	2%
Oc1ccc(NCc2ccc(OCc3ccccc3)cc2)cc1	10µM*!	60	?	?	16µM*
COc1ccccc1NC(=S)NCc1ccc2c(c1)cc(C)n2C	-30%	-8	3%	i	?
O=C(NCc1ccccc1)[C@]1(C(F)(F)F)C[C@H](CCCO)CCCO1	-21%	/	/	/	-7%
CCCCOCCCNc1ncnc2c1[nH]c1ccccc12	-38%	-95*	?	i	?
CO[C@H]1C[C@H](O[C@H]2[C@H](C)[C@@H](O[C@@H]3O[C@H](C)C[C@H](N(C)C)[C@H]3OC(C)=O)[C@@H](C)C[C@]3(CO3)C(=O)[C@H](C)[C@@H](OC(C)=O)[C@@H](C)[C@@H](C)OC(=O)[C@@H]2C)O[C@@H](C)[C@@H]1OC(C)=O	/	/	/	i	/
Cc1c2cnccc2c(C)c2c1oc1ccccc12	-44%	-73*	21%	i	?
O=C(O)c1cccc(-c2noc(-c3ccccc3F)n2)c1	/	/	?	i	/
C[C@H](CO)N1C[C@H](C)[C@@H](CN(C)Cc2ccccc2)Oc2c(NC(=O)C3CCCCC3)cccc2C1=O	-10%	-72*	?	20µM*	?
CC1(C)C(N(O)C(=O)Nc2ccccc2)N(c2cccc(Cl)c2)C(=O)N1O (stereo unspecified)	-12%	-6	-9%	i	4%
CC(C)[C@H](NC(=O)c1ccc([N+](=O)[O-])cc1Cl)C(=O)N1CCN(C/C=C/c2ccccc2)CC1	-6%	-64*	?	i	?
CN(C(=O)c1ccc(NC(=O)Cc2ccc(NC(=O)C3CCN(C(=O)C4CCCC4)CC3)cc2)cc1)C1CCCC1	-20%	-17	4%	i	-9%
COc1ccccc1-c1nnc2sc(COc3ccc(Cl)cc3)nn12	-30%	-86*	?	i	-14%
O=C(CSc1nc2ccsc2c(=O)n1Cc1ccccc1)NCc1ccco1	3%	-7	4%	i	-8%
COc1ccc(CN2CCOc3ccc(CN4CCC(Oc5cccnc5)CC4)cc3C2)cc1C	/	/	/	i	/
COc1cc(Cl)c(C)cc1Nc1c2c(nc3ccccc13)CCC2	11µM*	/	?	14µM*	16µM*
CC1CCC(C(C)C)C(OC(=O)C[n+]2cc(-c3ccc(Cl)cc3)n3c2CCCCC3)C1 (stereo unspecified)	-50%	-91*	?	?	?
CC(C)C[C@@H](C=O)NC(=O)[C@H](CC(C)C)NC(=O)[C@H](CC(C)C)NC(=O)OCc1ccccc1	/	/	1.1µM*	/	/
CCOC(=O)N/N=C\c1ccc([N+](=O)[O-])s1	-49%	-1	?	?	22µM*
SMILES	HepG2 viability	IL-1B inflam inh	ATXN2 expr inh	S2 tox	TGFb SMAD3 inh
O=C(O)c1ccccc1NSc1ccccc1[N+](=O)[O-]	-3%	34	-14%[11.3 µM]	i	-6%
Cc1ccc(-c2nnc(OCC3CCCO3)c3ccccc23)cc1 (stereo unspecified)	-16%	-66*	-19%	i	-4%
Cc1nc(Cl)sc1C(=O)Nc1cccc(Cl)c1	14%	-56*	-45%	?	8%
COc1cccc(C(=O)NCCSCc2c(F)cccc2Cl)c1	5%	-65*	31%	?	17%
CC(C)CS(=O)(=O)c1oc(-c2ccc(F)cc2)nc1S(=O)(=O)c1ccccc1	7.1µM*	/	/	/	3.2µM*
Cc1ccc(Nc2cc(C)nc3nncn23)c(C)c1	-16%	/	6%	i	?
O=C1C2CCCN2C(=S)N1c1cc(Cl)ccc1Cl (stereo unspecified)	2%	-66*	5%	i	2%
COc1ccccc1Cc1c(-c2ccc(Cl)cc2)nc2c(C)cc(Br)cn12	13µM*	0	?	?	14µM*
CN(C(=O)COC(=O)c1c2c(nc3ccccc13)CCCC2)c1c(N)n(Cc2ccccc2)c(=O)[nH]c1=O	-3%	-54*	-11%	i	-13%
COC(=O)CNC(=O)C1Cc2ccccc2CN1S(=O)(=O)c1cccs1 (stereo unspecified)	17%	-74*	7%	i	4%
CCCOc1ccc(C2c3c(-c4ccccc4O)n[nH]c3C(=O)N2CCCOCC)cc1OCC (stereo unspecified)	-41%	/	?	/	?
CCCCCCCCCCCCCCCC[n+]1ccc(C(N)=O)cc1	-69%	-103*	?	?	?
Cc1ccc(C)c(NS(=O)(=O)c2cc(C(=O)Nc3ccccc3-c3ccccc3)ccc2Cl)c1	-28%	-61*	-15%	i	-4%
O=C(Nc1ccc(F)cc1)N1CCC(c2nc3c(nnn3Cc3cccc(Cl)c3)c(=O)[nH]2)CC1	-11%	-26	-18%	i	-27%
Fc1ccc(/C=N/Nc2nccnc2Cl)cc1	10µM*	?	31%	i	?
COc1ccc(CNc2oc(/C=C/c3cc(OC)c(OC)c(OC)c3)nc2C#N)cc1	-37%	/	/	/	?
Cc1ccc(NC(=O)Cn2nnc(-c3ccccc3)n2)c(C)c1	-3%	/	-6%	i	8%
CC(=O)Nc1nnc(SCc2ccccc2F)s1	2%	0	50%	i	-14%
CN(Cc1ccccc1)C(=O)CSc1nc2ccccc2c(=O)n1Cc1ccco1	-17%	-71*	55%	i	-9%
CCc1nnc2c3ccccc3nc(N3CCN(c4cc(C)ccc4C)CC3)n12	-2%	/	5%	i	-14%
CCCCOc1c(C(=O)c2c(F)cc(C)cc2F)cnc2n[nH]cc12	/	/	9.7µM*	/	/
COc1cccc(CC2(CO)CCN(Cc3ccc(NC(C)=O)cc3)CC2)c1	-24%	15	-4%	i	4%
O=C(Cn1nnc(-c2ccc(CN3CCOCC3)cc2)n1)N(c1ccccc1)c1ccccc1	-2%	8	-28%	i	-7%

Compound activity as filed in PubChem BioAssay.
